The source of these data is PubChem BioAssay (NCI).

What all share (experiment): NCI-60 one-dose screen, 48 h (100 = growth as untreated, 0 = no growth, -100 = all killed)
For assay [1], the system named is HCT-15 colon. The settings on record: 10 µM unless noted.
The subject of assay [2] is HT29 colon. Particulars: 10 µM unless noted.
Assay [3] deals with SNB-75 CNS. The settings on record: 10 µM unless noted.
Assay [4] relates to SNB-19 CNS. Particulars: 10 µM unless noted.
For assay [5], the system named is U251 CNS. Particulars: 10 µM unless noted.
The test system of assay [6] is PC-3 prostate. Particulars: 10 µM unless noted.
The subject of assay [7] is SK-MEL-5 melanoma. Particulars: 10 µM unless noted.
The test system of assay [8] is UACC-62 melanoma. Particulars: 10 µM unless noted.
In assay [9] the test system is LOX IMVI melanoma. Particulars: 10 µM.
The test system of assay [10] is SK-MEL-28 melanoma. The settings on record: 10 µM unless noted.
The subject of assay [11] is SK-MEL-2 melanoma. The settings on record: 10 µM unless noted.
Assay [12] deals with SN12C renal. Particulars: 10 µM unless noted.
For assay [13], the system named is UO-31 renal. Particulars: 10 µM unless noted.
The test system of assay [14] is ACHN renal. Particulars: 10 µM unless noted.
The subject of assay [15] is CAKI-1 renal. Particulars: 10 µM unless noted.
Assay [16] relates to A498 renal. The settings on record: 10 µM unless noted.
Assay [17] deals with CCRF-CEM leukemia. Particulars: 10 µM unless noted.
Assay [18] concerns MOLT-4 leukemia. Particulars: 10 µM unless noted.
Assay [19] deals with TK-10 renal. Particulars: 10 µM unless noted.
Assay [20] relates to EKVX NSCLC. The settings on record: 10 µM unless noted.

This is part of a sample that, as a whole, favours compounds with a hit. Of some 83,000 tested, about 20% had one in any assay.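 96-well plates, one dose, 48 hours. Percent growth reported; active if below 10.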 Values without a mark were called inactive. The source made the active and inactive calls.

Regarding `Cc1ccc(Nc2ccc(O)c3c2C(=O)c2c(O)ccc(Nc4ccc(C)cc4)c2C3=O)cc1`, the growth in [1] was 94.8%; in [2], 106%; in [3], 99.4%; in [4], 91.6%; in [5], 99.8%; in [6], 90.7%. Also, the growth in assay [7] was 91.7%; in [8], 105%; in [9] it was 96.9%; in [10], 112%; in assay [11], 118%; in assay [12], 106%. The growth was 82.7% in assay [13]; 100% in assay [14]; 92.9% in [15]; 97.4% in [16]; 95.5% in [17]; 109% in assay [18].

As for `CN(Cc1ccccc1)c1ccc(SC#N)cc1`, the growth in [1] is 71.8%; in [2] it was 52.3%; in [3], 81.3%; in assay [4] it was 93.3%; in [5] it was 73.4%; in assay [6], 27.4%. Besides, the growth in [7] was 98.2%; in assay [8] it was 97%; in assay [9] it was 45%; in assay [10], 101%; in assay [11] it was 98.4%; in assay [12], 103%. In addition, the growth was 37.7% in assay [13]; 95.8% in assay [19]; 78.8% in [14]; 98.9% in [15]; 93% in assay [16]; 10.8% in assay [17]. Also, the growth in [18] was 55.4%.

`CCCCCCCCCCCC1=NCCCN1CCCC`: the growth in assay [1] is 91.7%; in [2] it was 86.1%; in [3], 102%; in assay [4], 101%; in [5] it was 100%; in assay [6] it was 89.1%. The growth in assay [7] was 95.8%; in assay [8], 96.7%; in assay [9], 77.1%; in [10], 103%; in assay [11], 107%; in assay [12] it was 98.4%. Moreover, the growth in [13] was 84.3%; in assay [19], 108%; in assay [14], 104%; in assay [15], 111%; in assay [17], 87.4%; in assay [18] it was 92%.

As to `CCCCCCCCCCCC1N=C(N)N=C(N)N1c1cccc(Br)c1` (stereo unspecified), the growth in assay [1] was 71.5%; in assay [2], -81.8% (active); in [3], -12.7% (active); in assay [4] it was -93.6% (active); in assay [5], -75.2% (active); in assay [6], -55.2% (active). For the same compound, the growth in assay [7] was 19.3%; in [8], 37.9%; in assay [9], 9.55% (active); in assay [10], 70.4%; in [20], 43.2%; in assay [12], 8.08% (active). For the same compound, the growth in assay [13] was 71.9%; in assay [19], -45% (active); in assay [14], 25.3%; in [15], 80.5%; in [16], 76.1%; in assay [17], -15.1% (active). Further, the growth in assay [18] is -16.5% (active).

As to `Clc1ccc(Cc2nc3ccccc3s2)cc1`, the growth in assay [1] was 88%; in assay [2], 118%; in assay [3] it was 83.9%; in assay [4], 121%; in assay [5] it was 79.4%; in [6], 63%. The growth is 96.9% in assay [7]; 87.7% in [8]; 74.3% in [9]; 112% in [10]; 86.5% in assay [20]; 86.1% in [12]. In addition, the growth in assay [13] was 61.2%; in assay [14], 98.5%; in [15] it was 96.3%; in assay [16], 117%; in [17] it was 93.1%; in assay [18] it was 92.6%.

Take `N=C1C=C(N)C(=O)c2ccccc21`: the growth in assay [1] is -74.6% (active); in assay [2] it was -38.8% (active); in assay [3] it was -99.1% (active); in assay [4] it was -98.7% (active); in assay [5], -72.1% (active); in [6] it was -7.01% (active). Besides, the growth was -96% (active) in assay [7]; -95.8% (active) in assay [8]; -100% (active) in assay [9]; -96.5% (active) in assay [10]; -53.6% (active) in [11]; -66.9% (active) in assay [12]. For the same compound, the growth is -86.3% (active) in assay [13]; -67.5% (active) in [19]; -81.6% (active) in [14]; -47.7% (active) in assay [15]; 3.15% (active) in assay [17]; -25% (active) in [18].

As to `S=C=Nc1ccc(N2CCOCC2)cc1`, the growth in [1] was 90.5%; in assay [2], 86.3%; in [3], 66.4%; in assay [4], 91.8%; in assay [5], 97.6%; in [6], 90.1%. In addition, the growth is 98.2% in assay [7]; 82.1% in assay [8]; 92.4% in assay [9]; 92.5% in [10]; 91.7% in assay [20]; 104% in assay [12]. Further, the growth in [13] was 84.5%; in assay [19], 93.2%; in [14] it was 96.1%; in assay [15] it was 95.9%; in assay [16] it was 96.5%; in assay [17], 80.6%. In addition, in assay [18], the growth is 92.5%.

Consider `O=[N+]([O-])/C(=C/c1ccccc1)c1ccccc1`, for which the growth was 99.6% in assay [1]; 99% in assay [2]; 106% in [3]; 110% in [4]; 97.4% in assay [5]; 100% in [6]. Also, the growth was 103% in [7]; 108% in assay [8]; 96.3% in assay [9]; 100% in [10]; 107% in assay [11]; 103% in assay [12]. Besides, the growth was 84.4% in [13]; 101% in [14]; 106% in [15]; 107% in assay [16]; 97.5% in [17]; 99% in [18].

In the case of `Cn1c(-c2ccccc2)c(/C=C/C2=[N+](C)c3ccccc3C2(C)C)c2ccccc21`, the growth is 38.9% in [1]; 0.701% (active) in assay [2]; 20.6% in [3]; 18.5% in assay [4]; 8.73% (active) in assay [5]; 8.69% (active) in assay [6]. For the same compound, the growth in [7] is -98.4% (active); in assay [8] it was -3.73% (active); in assay [9] it was 14.8%; in [10], 22.5%; in assay [11] it was 6.41% (active); in [12], 7.02% (active). Further, the growth in assay [13] was 74%; in [19], 3.06% (active); in [14] it was 18.2%; in assay [15], 35.6%; in assay [16] it was 3.03% (active); in assay [17], 8% (active). In addition, the growth in assay [18] was -10.6% (active).
